Measurements taken from PubChem BioAssay (Tox21).
Where “and” joins values, the source holds several entries; their conditions need not be identical. Equal values may be shown once. Results filed as inconclusive are left out. Where a structure was tested more than once in an assay, its records may differ in their call. Calls of active or inactive are those of the source. Unless noted, the call rests on the fitted dose curve; in most records, active means well fitted curve in the direction sought with a large enough effect in the repeat runs; inconclusive means weak or mixed curves; inactive means no such curve, though single readings can be large; an effect the other way counts as inactive or inconclusive.

Key:
[1] = qHTS assay to identify small molecule antagonists of the androgen receptor (AR) signaling pathway using the MDA cell line in the presence of 0.5 nM R1881 - cell viability counter screen (AID 1259242); further: nearly all actives have a fitted effect of over 45% in size
Method in brief: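 Cytotoxicity toward MDA-kb2 cells is measured by CellTiter-Fluor live-cell protease fluorescence after 16 hr compound exposure at 37C in the presence of 0.5 nM R1881 stimulator.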

[2] = target: Estrogen receptor (Homo sapiens) (UniProt P03372); assay: qHTS assay to identify small molecule antagonists of the estrogen receptor alpha (ER-alpha) signaling pathway using the BG1 cell line in the presence of 0.1 nM 17-beta-estradiol (AID 1259244); further: nearly all actives have a fitted effect of over 50% in size
Method in brief: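 After 5 days in hormone-depleted medium (charcoal-stripped serum, no phenol red), VM7Luc4E2 cells were seeded, incubated 24 h, then co-treated with compound and 0.1 nM (final) estradiol for 22 h before luminescence detection.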

[3] = qHTS assay to identify small molecule HDAC inhibitors (AID 1259364); further: nearly all actives have a fitted effect of over 45% in size; further: potency means the concentration at half of the fitted maximal effect
Method in brief: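 Homogeneous cell-based luminescent assay of endogenous class I/II HDAC activity; HCT-116 cells, 2 h compound exposure, 30 min HDAC-Glo development at RT.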

[4] = qHTS assay to identify small molecule HDAC inhibitors - cell viability counter screen (AID 1259365); further: series mostly up to about 92 µM; nearly all actives have a fitted effect of over 50% in size
Method in brief: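 To flag cytotoxic hits, 1,500 wild-type HCT-116 cells per well, plated the day before, receive test compounds for 2hr at 37 C before CellTiter-Glo reagent and a luminescence read.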

[5] = qHTS assay to identify small molecule agonists of the sonic hedgehog signaling (Shh) pathway - cell viability counter screen (AID 1259366); further: nearly all actives have a fitted effect of over 50% in size; further: potency means the concentration at half of the fitted maximal effect
Method in brief: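 Fluorescence from CellTiter-Fluor reports live cells in this counter screen. NIH/3T3-derived Gli1-Luc reporter cells receive test compounds for 24hr at 37C; reagent goes in at 23hr.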

[6] = qHTS assay to identify small molecule antagonists of the sonic hedgehog signaling (Shh) pathway - cell viability counter screen (AID 1259367); further: nearly all actives have a fitted effect of over 55% in size; further: potency means the concentration at half of the fitted maximal effect
Method in brief: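 NIH/3T3-derived Gli1-Luc reporter cells (2,000 per well) rested 4 hr at 37 C, then received DMSO compounds plus conditioned medium. After 23 hr of treatment, CellTiter-Fluor was added for 1 hr at 37C and fluorescence read.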

[7] = qHTS assay to identify small molecule agonists of the sonic hedgehog signaling (Shh) pathway (AID 1259368; calls by dose curve;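 further: NIH/3T3-derived 3T3Gli1-Luc cells carrying a stable Gli1-driven firefly luciferase reporter; series mostly up to about 92 µM; nearly all actives have a fitted effect of over 15% in size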)
Method in brief: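 Steps: seed 3T3 Gli1-Luc cells, incubate 4 hr at 37 C, pin-transfer compounds in DMSO alongside a positive control, incubate 24 hr, add luciferase detection reagent, wait 30 min at room temperature, read luminescence.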

[8] = qHTS assay to identify small molecule antagonists of the sonic hedgehog signaling (Shh) pathway (AID 1259369; calls by dose curve; further: nearly all actives have a fitted effect of over 45% in size; further: potency means the concentration at half of the fitted maximal effect)
Method in brief: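 Inhibition of Shh signalling is measured as reduced Gli1-response-element firefly luciferase output in an NIH/3T3-derived stable reporter clone stimulated with conditioned medium for 24hr.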

[9] = target: Estrogen receptor beta (Homo sapiens) (UniProt Q92731); assay: qHTS assay to identify small molecule agonists of the estrogen receptor beta (ER-beta) signaling pathway (AID 1259377; active means well fitted activation curve with a large enough effect in the signal ratio in the repeat runs, not every such curve was filed as active; the % refers to the signal ratio; further: potency means the concentration at half of the fitted maximal effect)
Method in brief: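 Screening used GripTite ER-beta-UAS-bla cells held in 2% charcoal-stripped FBS medium. After overnight (16 hr) compound incubation at 37C, beta-lactamase activity was detected with a FRET substrate by fluorescence.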

[10] = target: Androgen receptor (Homo sapiens) (UniProt P10275); assay: qHTS assay to identify small molecule antagonists of the androgen receptor (AR) signaling pathway using the MDA cell line in the presence of 0.5 nM R1881 (AID 1259243); further: nearly all actives have a fitted effect of over 50% in size
Method in brief: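 Steps: seed MDA-kb2 cells, incubate 5 hr at 37C; pin-transfer compounds in DMSO; add R1881 to 0.5 nM final; incubate 16 hr; add ONE-Glo, wait 30 min at room temperature; read luminescence.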

Measured: Potency

Chain of Estrogen receptor (Homo sapiens) (P03372 whole entry, looked up): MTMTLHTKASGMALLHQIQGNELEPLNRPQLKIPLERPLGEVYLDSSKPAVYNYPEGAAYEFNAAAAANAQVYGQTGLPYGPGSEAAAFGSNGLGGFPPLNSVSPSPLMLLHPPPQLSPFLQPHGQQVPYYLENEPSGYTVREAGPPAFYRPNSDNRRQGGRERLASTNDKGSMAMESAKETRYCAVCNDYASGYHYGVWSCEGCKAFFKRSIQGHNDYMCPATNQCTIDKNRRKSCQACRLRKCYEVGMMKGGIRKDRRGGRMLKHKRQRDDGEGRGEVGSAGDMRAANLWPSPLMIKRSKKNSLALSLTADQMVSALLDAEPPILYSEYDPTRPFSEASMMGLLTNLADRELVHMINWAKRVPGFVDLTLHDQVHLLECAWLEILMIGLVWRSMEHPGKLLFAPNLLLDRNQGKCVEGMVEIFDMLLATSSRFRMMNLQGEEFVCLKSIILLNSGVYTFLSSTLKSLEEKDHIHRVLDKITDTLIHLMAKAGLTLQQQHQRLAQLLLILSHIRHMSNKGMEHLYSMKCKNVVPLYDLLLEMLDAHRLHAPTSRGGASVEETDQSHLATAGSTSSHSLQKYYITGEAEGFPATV
Chain of Estrogen receptor beta (Homo sapiens) (Q92731 whole entry, looked up): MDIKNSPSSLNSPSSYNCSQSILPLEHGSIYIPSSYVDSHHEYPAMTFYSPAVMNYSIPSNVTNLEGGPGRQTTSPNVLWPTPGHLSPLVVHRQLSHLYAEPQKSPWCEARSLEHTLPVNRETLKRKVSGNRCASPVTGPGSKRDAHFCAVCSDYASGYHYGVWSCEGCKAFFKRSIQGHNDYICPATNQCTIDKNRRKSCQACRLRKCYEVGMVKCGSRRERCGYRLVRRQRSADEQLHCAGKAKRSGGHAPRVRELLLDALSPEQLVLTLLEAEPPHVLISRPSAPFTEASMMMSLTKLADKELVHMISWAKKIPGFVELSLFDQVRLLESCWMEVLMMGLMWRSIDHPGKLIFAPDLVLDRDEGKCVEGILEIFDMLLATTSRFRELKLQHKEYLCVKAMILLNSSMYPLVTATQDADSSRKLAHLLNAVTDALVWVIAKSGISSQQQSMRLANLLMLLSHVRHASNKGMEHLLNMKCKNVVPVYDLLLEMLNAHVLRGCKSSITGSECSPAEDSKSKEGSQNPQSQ
Chain of Androgen receptor (Homo sapiens) (P10275 whole entry, looked up): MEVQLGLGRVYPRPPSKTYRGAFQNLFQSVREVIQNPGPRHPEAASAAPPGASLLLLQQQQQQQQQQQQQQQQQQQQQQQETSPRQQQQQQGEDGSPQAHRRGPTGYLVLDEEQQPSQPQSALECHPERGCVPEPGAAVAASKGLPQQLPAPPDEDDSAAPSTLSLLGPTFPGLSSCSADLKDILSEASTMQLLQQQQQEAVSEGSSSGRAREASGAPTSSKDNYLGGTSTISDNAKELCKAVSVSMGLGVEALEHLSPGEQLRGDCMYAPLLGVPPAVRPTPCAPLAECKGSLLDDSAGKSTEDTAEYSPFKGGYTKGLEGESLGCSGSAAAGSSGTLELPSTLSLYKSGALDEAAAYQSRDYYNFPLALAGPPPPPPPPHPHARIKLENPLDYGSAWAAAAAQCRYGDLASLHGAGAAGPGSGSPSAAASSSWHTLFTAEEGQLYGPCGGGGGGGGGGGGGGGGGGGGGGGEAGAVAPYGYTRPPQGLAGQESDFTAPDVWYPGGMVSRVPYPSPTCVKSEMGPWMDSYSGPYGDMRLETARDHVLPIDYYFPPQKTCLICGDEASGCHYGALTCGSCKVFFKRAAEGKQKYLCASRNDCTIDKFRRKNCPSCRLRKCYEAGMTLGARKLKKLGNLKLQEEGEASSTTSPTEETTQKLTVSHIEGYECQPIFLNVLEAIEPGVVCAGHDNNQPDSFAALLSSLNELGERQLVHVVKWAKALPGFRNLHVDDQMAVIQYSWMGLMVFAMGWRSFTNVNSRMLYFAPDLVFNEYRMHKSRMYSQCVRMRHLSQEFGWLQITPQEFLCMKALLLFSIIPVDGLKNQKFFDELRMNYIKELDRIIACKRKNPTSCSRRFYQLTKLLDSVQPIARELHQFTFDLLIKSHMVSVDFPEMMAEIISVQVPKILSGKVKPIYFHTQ

O=[N+]([O-])c1cccc(Cl)c1
inactive: [1] | [2] | [3] | [4] | [5] | [6] | [7] | [8] | [9]

CCCCC(CC)COC(=O)/C=C\C(=O)OCC(CC)CCCC (stereo unspecified)
inactive: [1] | [10] | [3] | [4] | [5] | [6] | [7] | [8] | [9]

Cc1cc(=O)[nH]c(C(C)C)n1
inactive: [1] | [10] | [3] | [4] | [5] | [6] | [7] | [8]

CC(C)(CO)COC(=O)C(C)(C)CO
inactive: [1] | [10] | [2] | [3] | [4] | [5] | [6] | [7] | [8] | [9]

C=CC(=O)OCCCCCCCC(C)C
inactive: [1] | [10] | [2] | [3] | [4] | [5] | [6] | [7] | [8] | [9]

CCc1ccc(O)cc1
inactive: [1] | [10] | [3] | [4] | [5] | [6] | [8] | [9]

O=Nc1ccc(O)cc1
inactive: [1] | [10] | [3] | [4] | [5] | [6] | [7] | [8] | [9]

Nc1cc(-c2ccncc2)c[nH]c1=O
inactive: [1] | [10] | [2] | [3] | [4] | [5] | [6] | [7] | [8] | [9]

NCCNCCNCCNCCN
inactive: [1] | [10] | [3] | [4] | [5] | [6] | [7] | [8] | [9]

S=c1nc[nH]c2nc[nH]c12
inactive: [1] | [2] | [3] | [4] | [5] | [6] | [7] | [8] | [9]

CC1Cc2ccccc2N1NC(=O)c1ccc(Cl)c(S(N)(=O)=O)c1 (stereo unspecified)
inactive: [1] | [2] | [3] | [4] | [5] | [6] | [7] | [8] | [9]

Nc1nc2ncc(CNc3ccc(C(=O)N[C@@H](CCC(=O)O)C(=O)O)cc3)nc2c(=O)[nH]1
inactive: [1] | [10] | [3] | [4] | [5] | [6] | [8] | [9]

c1ccc2ccccc2c1
inactive: [1] | [2] | [3] | [4] | [5] | [6] | [7] | [8]

O=C(c1cc(O)c(O)c(O)c1)c1ccc(O)c(O)c1O
34.4 µM (active) and inactive: [8]
inactive: [1] | [2] | [3] | [4] | [7] | [9]
active: [5] 54.3 µM and 54.5 µM | [6] 54.5 µM

CCCCC(CC)C(=O)OCCOCCOCCOC(=O)C(CC)CCCC (stereo unspecified)
inactive: [1] | [10] | [3] | [4] | [5] | [6] | [7] | [8] | [9]

C[C@@H]1O[C@@H](OC[C@H]2O[C@@H](Oc3c(-c4ccc(O)c(O)c4)oc4cc(O)cc(O)c4c3=O)[C@H](O)[C@@H](O)[C@@H]2O)[C@H](O)[C@H](O)[C@H]1O
inactive: [1] | [10] | [3] | [4] | [5] | [6] | [7] | [8] | [9]

CC(C)(C)C1CCC(O)CC1 (stereo unspecified)
inactive: [1] | [2] | [3] | [4] | [5] | [6] | [7] | [8] | [9]

O=C(Cl)c1c(Cl)c(Cl)c(C(=O)Cl)c(Cl)c1Cl
inactive: [1] | [2] | [3] | [4] | [5] | [6] | [7] | [8] | [9]

CCCCCCCCCC(=O)O
inactive: [1] | [10] | [3] | [4] | [5] | [6] | [7] | [8]

OC[C@@H](O)[C@H](O)[C@H](O)[C@@H](O)CO
inactive: [1] | [2] | [3] | [4] | [5] | [6] | [7] | [8]

CCC(C)C=O (stereo unspecified)
inactive: [1] | [2] | [3] | [4] | [5] | [6] | [7] | [8]
4.32 µM (active) and inactive: [9]

CCCCOCCOCCOC(=O)CCCCC(=O)OCCOCCOCCCC
inactive: [1] | [2] | [3] | [4] | [5] | [6] | [7] | [8] | [9]

O=c1c(-c2ccc(O)cc2)coc2cc(O)ccc12
inactive: [1] | [10] | [4] | [5] | [6]
active: [3] 5.39 µM and 6.11 µM | [8] 13.5 µM and 19.3 µM

CC1=C(/C=C/C(C)=C/C=C/C(C)=C/CO)C(C)(C)CCC1
inactive: [1] | [2] | [3] | [4] | [5] | [6] | [7] | [9]
active: [8] 15.5 µM
